Reference: the supplement of paper PMC6853941
Values without a mark were called inactive.

Tested on: MCF10A
Assay: perturbation Mahalanobis distance of morphological profile vs DMSO controls (Mahalanobis distance (SD units)); higher = stronger morphological change, active = 7 or more
Conditions: 72 h
Procedure: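 MCF10A cells were seeded onto drugs dispensed acoustically into 384-well plates, using one dose per drug chosen from its human peak plasma concentration, and incubated for 72 h at 37 °C. Cells were stained for DNA, tubulin and mitochondria and imaged; 78 CellProfiler features were extracted, plate-normalised and compared with DMSO wells.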

[1] = screen batch: Batch1_Mahalanobis_Distance
[2] = screen batch: Batch2_Mahalanobis_Distance

Compound	perturbation Mahalanobis distance [1]	perturbation Mahalanobis distance [2]
CCCN[C@H]1CCc2nc(N)sc2C1 [Pramipexole] (0.15 µM)	2.79	2.65
Nc1nc(Cl)nc2c1ncn2[C@@H]1O[C@H](CO)[C@@H](O)[C@@H]1F [Clofarabine] (7.5 µM)	10.2 (active)	16.5 (active)
S=c1nc[nH]c2nc[nH]c12 [6-Mercaptopurine] (9.9 µM)	2.97	8.34 (active)
CO[C@H]1O[C@@H]2O[C@@]3(C)CC[C@H]4[C@H](C)CC[C@@H]([C@H]1C)[C@@]24OO3 [Artemether] (3.9 µM)	1.96	2.48
Cc1cn[nH]c1 [Fomepizole] (299.6 µM)	2.14	3.81
CO[C@H]1/C=C/O[C@@]2(C)Oc3c(C)c(O)c4c(c3C2=O)C2=NC3(CCN(CC(C)C)CC3)NC2=C(NC(=O)/C(C)=C\C=C\[C@H](C)[C@H](O)[C@@H](C)[C@@H](O)[C@@H](C)[C@H](OC(C)=O)[C@@H]1C)C4=O [Rifabutin] (0.89 µM)	6.13	3.99
Clc1ccc2c(c1)C(N1CCNCC1)=Nc1ccccc1O2 [Amoxapine] (9.6 µM)	2.24	3.6
OCCN1C[C@H](O)[C@@H](O)[C@H](O)[C@H]1CO [Miglitol] (45.4 µM)	1.78	2.1
O=c1n(CCCN2CCN(c3cccc(Cl)c3)CC2)nc2ccccn12 [Trazodone] (21.5 µM)	2.62	3.12
